esBAF inh: Bmi1 luciferase reporter increase in mESCs, primary screen, esBAF inhibitor project, mouse ES cells, Bmi1 luciferase knock-in, single point; 24 h; 100% = twice the neutral-well signal; reporter increase, % at 12.5 µM; 2% of 350,000 active; AID 602393, 2012; in the data active = activation above about 40%; inconclusive = no clear call, values can overlap the other calls;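 also: 0% = median of the plate's neutral control wells and 100% = double that signal; a rise in the Bmi1 reporter signal indicates esBAF inhibition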
C2C12 statin: suppressors of statin myotoxicity in C2C12 myotubes, primary screen, cell-based, single point, plate reader. C2C12 myotubes + simvastatin, ATP luminescence, 48 h; scaled: DMSO 0, geranylgeraniol control 100. 0.78% of 330,000 active. rescue of ATP level, % at 7.49 µM. AID 602340, 2012;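 active = mean ATP rescue above about 67%, or every replicate alone reaching that limit, limit read from the data, passing the limit was not always enough; inconclusive = no clear call, values can overlap the other calls; inactive = mean under the limit and some replicate under it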;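 also: myotubes were challenged with 10 µM simvastatin during compound exposure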
MITF TRPM1 HTS: activators of MITF-driven TRPM1 promoter reporter, primary screen, cell-based, SK-MEL-5, luciferase, single point. SK-MEL-5 TRPM1-promoter luciferase, 24 h; % of positive control, neutral wells = 0. activation, % at 12.5 µM. 0.75% of 300,000 active;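 active = mean activation of at least 80% with every replicate also reaching 80%; inconclusive = mean reaches 80% but some replicate falls short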;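 also: 0% = neutral control wells and 100% = parthenolide positive control wells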
Rtt109 HAT inh: inhibitors of C. albicans Rtt109/Vps75 HAT, primary screen, biochemical, ThioGlo CoA-SH fluorescence, plate reader | 0.16% of 330,000 active | purified Rtt109/Vps75, 4 h | inhibition, % at 34.9 µM | AID 540336, 2011;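 active = inhibition of at least 50% in every replicate; inconclusive = best replicate reaches 50% inhibition but some replicates fall short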
Target sequence (Q5AAJ8 whole entry, looked up): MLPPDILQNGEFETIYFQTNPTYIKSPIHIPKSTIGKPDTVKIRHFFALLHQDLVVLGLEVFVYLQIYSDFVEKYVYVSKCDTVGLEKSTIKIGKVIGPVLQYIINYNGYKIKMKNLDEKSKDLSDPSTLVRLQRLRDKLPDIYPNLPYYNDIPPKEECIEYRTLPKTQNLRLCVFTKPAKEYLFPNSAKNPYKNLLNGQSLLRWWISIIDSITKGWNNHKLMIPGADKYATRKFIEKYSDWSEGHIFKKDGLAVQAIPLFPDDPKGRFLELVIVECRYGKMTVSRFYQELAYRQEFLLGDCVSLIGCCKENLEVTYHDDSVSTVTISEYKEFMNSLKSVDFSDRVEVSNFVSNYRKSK
Wnt act: Wnt/beta-catenin pathway activators, primary screen, cell-based, plate reader, single point. Wnt/beta-catenin reporter cell assay, activator. activation, % at 9.35 µM. 1.2% of 300,000 active. AID 743398, 2014; in the data active = activation above about 30%, passing the limit was not always enough; inconclusive = no clear call, values can overlap the other calls;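 also: 0% = neutral control wells and 100% = positive control wells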
The depositor's hits bear a star. Rows were chosen to be rich in hits. Some 3.1% of all compounds tested hit in one or more screens of this group.

CCCOc1ccc(-c2nnc(N)s2)cc1 was read as esBAF inh inconclusive, C2C12 statin -2, MITF TRPM1 HTS 60, Rtt109 HAT inh -3 and Wnt act 36*.
`COc1cccc(C(=O)Nc2cccc(C(C)=O)c2)c1` gave esBAF inh 52*, C2C12 statin -7, MITF TRPM1 HTS 50, Rtt109 HAT inh -8 and Wnt act 1.
For O=C(CSC1=NCCN1)Nc1cccc([N+](=O)[O-])c1 the results were esBAF inh -4, C2C12 statin 34, MITF TRPM1 HTS -37, Rtt109 HAT inh 113* and Wnt act 41*.
`CN(C)c1ccc(-c2csc(C(C)(O)c3ccccc3)n2)cc1` (configuration not stated) gave esBAF inh 56*, C2C12 statin 0 and Wnt act 4.
`Nc1ccccc1SC(CC(=O)c1ccccc1)c1ccc([N+](=O)[O-])cc1` (configuration not stated) gave esBAF inh 29, C2C12 statin 19 and Wnt act 80*.
Screening CC(C)NC(=O)Nc1ccc2c(c1)C(=O)N([C@@H](C)CO)C[C@@H](C)[C@@H](CN(C)CC1CCCCC1)OCCCC[C@H](C)O2 returned esBAF inh -2.
Cc1cccnc1NC(=S)NC(=O)c1cccs1 was read as esBAF inh 15, C2C12 statin -14, MITF TRPM1 HTS 33, Rtt109 HAT inh 0 and Wnt act 34*.
Screening Clc1cccc(/C=N/Nc2nc(Cl)nc3ccccc23)c1 returned esBAF inh 52*, C2C12 statin 7, Rtt109 HAT inh -2 and Wnt act 10.
For Cc1ccc2c(c1)N(CC(=O)NCCc1c[nH]c3ccccc13)C(=O)CO2 the results were esBAF inh -5, C2C12 statin 80*, MITF TRPM1 HTS 4 and Rtt109 HAT inh -3.
For CCC(C)[C@H](N)c1cn([C@@H](Cc2cc3ccccc3[nH]2)C(=O)N2CCNCC2)nn1 (some centres not stated) the results were esBAF inh -3, C2C12 statin -7, MITF TRPM1 HTS -3, Rtt109 HAT inh 25 and Wnt act 45*.
Screening CS(=O)(=O)N1CCCCN2[C@@H](CO)[C@H](c3ccc(Br)cc3)[C@@H]2C1 returned esBAF inh 1 and C2C12 statin 8.
COC(=O)c1sc(-c2ccc(C(C)(C)C)cc2)cc1NC(=O)c1ccccc1C(=O)O was read as Rtt109 HAT inh 8 and Wnt act 46*.
For Nc1nnnn1/N=C\c1ccc(Cl)c([N+](=O)[O-])c1 the results were esBAF inh 1 and Wnt act -3.
Screening Cc1ccc(S(=O)(=O)N2CC[C@@H]3[C@H]2c2cc(C#Cc4ccc(F)cc4)ccc2N[C@@H]3CO)cc1 returned esBAF inh -2 and C2C12 statin 7.
`O=C(CC1NCCNC1=O)Nc1ccccc1` (configuration not stated) gave MITF TRPM1 HTS -6, Rtt109 HAT inh 23 and Wnt act 0.
Screening O=C(CN1CCN(Cc2ccc(Cl)cc2)CC1)N/N=C/c1cccc(F)c1 returned Wnt act 43*.
`CC(C)NC(=O)Nc1ccc2c(c1)C(=O)N([C@@H](C)CO)C[C@H](C)[C@@H](CN(C)S(=O)(=O)c1cccs1)O2` gave esBAF inh -2.
Screening OCCn1c(-c2ccc(F)cc2)csc1=Nc1ccccc1 returned MITF TRPM1 HTS 4, Rtt109 HAT inh 2 and Wnt act 6.
`CC(C)NC(=O)N1C[C@H]2[C@@H](c3ccccc31)[C@@H](CO)N2C(=O)c1ccc(F)cc1` gave esBAF inh -2 and C2C12 statin -14.
For Cc1ccc(S(=O)(=O)c2c(COC(=O)c3ccccc3Cl)c(-c3ccccc3)nn2C)cc1 the results were esBAF inh -17, C2C12 statin 116*, MITF TRPM1 HTS -11, Rtt109 HAT inh 2 and Wnt act 2.
CC(C)NC(=O)CN1C(=O)NC(CCc2ccccc2)C1=O (configuration not stated) was read as esBAF inh 4, C2C12 statin 114*, MITF TRPM1 HTS 4, Rtt109 HAT inh -6 and Wnt act 0.
For CS(=O)(=O)N1[C@@H]2c3ccc(-c4ccc(F)cc4)c(=O)n3C[C@@H]2[C@@H](CO)[C@@H]1C(=O)O the results were esBAF inh -1 and C2C12 statin 30.
Screening CC1(C)CC(=O)C2=C(C1)Nc1ccccc1NC2c1ccc(F)cc1 (configuration not stated) returned esBAF inh 3, C2C12 statin 11, MITF TRPM1 HTS -2, Rtt109 HAT inh 1 and Wnt act 1.
`CCOc1ccc2nc(SCc3ccc(OC)cc3)sc2c1` gave MITF TRPM1 HTS 21 and Rtt109 HAT inh 12.
Nc1nnnn1/N=C/c1ccccn1 was read as esBAF inh -2, C2C12 statin 83*, MITF TRPM1 HTS 7, Rtt109 HAT inh -8 and Wnt act 0.
O=C1c2ccccc2NC2(CCCCC2)N1c1ccc(O)cc1 was read as esBAF inh 4, C2C12 statin 137*, MITF TRPM1 HTS 30, Rtt109 HAT inh -6 and Wnt act 1.
COc1ccc(CCN2C(=S)N(C)C(=O)C2CC(=O)Nc2ccc(OC)cc2)cc1 (configuration not stated) was read as esBAF inh -2, C2C12 statin 1, MITF TRPM1 HTS 18, Rtt109 HAT inh 20 and Wnt act -6.
Screening Cc1ccc(CNC(=O)CSc2nc3ccsc3c(=O)n2Cc2ccccn2)cc1 returned esBAF inh 6, C2C12 statin 1, MITF TRPM1 HTS 14, Rtt109 HAT inh -13 and Wnt act 34*.
C[C@@H]1CCCCO[C@H](CN(C)CC2CC2)[C@H](C)CN([C@H](C)CO)C(=O)c2cc(NC(=O)C3CCCCC3)ccc2O1 was read as esBAF inh 1.
For CCOC(=O)c1ccc(NC(=S)N2CCCC(C(=O)OCC)C2)cc1 (configuration not stated) the results were esBAF inh 13, C2C12 statin 90*, MITF TRPM1 HTS -2, Rtt109 HAT inh 4 and Wnt act -2.
For O=C(Nc1cccc(Cl)c1)c1csc([C@@H]2C[C@H](O)[C@@H](CO)O2)n1 the results were esBAF inh 20, C2C12 statin -8 and Wnt act 6.
`COc1ccc(S(=O)(=O)Nc2ccc3c(c2)CC(=O)N([C@@H](C)CO)C[C@@H](C)[C@H](CN(C)Cc2ccc(-c4ccccc4)cc2)O3)cc1` gave esBAF inh 2 and C2C12 statin 140*.
Screening O=C(Cc1ccncc1)Nc1ccc2c(c1)[C@H]1C[C@@H](CC(=O)N3CCOCC3)O[C@@H](CO)[C@H]1O2 returned esBAF inh 0 and C2C12 statin 1.
